According to publication PMC11574364:

Experiments:
Test in all cases: protein domain microarray probed with biotinylated miRNA; Domain array: 20 mM Tris-HCl pH 7.4, 200 mM KCl, 0.2 mM EDTA, 0.05% NP40, 2 ug/ul heparin, overnight 4 C. ORF array: PBS pH 7.0 with RNase inhibitor, 100 ng RNA; high values mean tight binding
Conditions in all cases: ssRNA
VIGILIN(1-5) = VIGILIN(1-5) (Homo sapiens, UniProt Q00341)
RBMX = RBMX (Homo sapiens, UniProt P38159)
IGF2BP3(1-2) = IGF2BP3(1-2) (Homo sapiens, UniProt O00425)
Chain of IGF2BP3(1-2) (O00425 178-364): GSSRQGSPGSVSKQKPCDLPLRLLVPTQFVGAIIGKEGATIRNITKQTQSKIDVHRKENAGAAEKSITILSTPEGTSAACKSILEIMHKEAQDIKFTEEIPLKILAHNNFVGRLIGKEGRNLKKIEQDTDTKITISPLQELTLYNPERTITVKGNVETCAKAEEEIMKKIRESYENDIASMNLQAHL

RBM24 = target: T1, RBM24 (Homo sapiens, UniProt Q9BX46)
T1 sequence: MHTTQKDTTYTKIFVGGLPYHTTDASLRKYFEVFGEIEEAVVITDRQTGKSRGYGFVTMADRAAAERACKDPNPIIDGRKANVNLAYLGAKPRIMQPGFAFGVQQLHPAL

TNRC4(3) = TNRC4(3) (Homo sapiens, UniProt Q5SZQ8)
Chain of TNRC4(3) (Q5SZQ8 351-465): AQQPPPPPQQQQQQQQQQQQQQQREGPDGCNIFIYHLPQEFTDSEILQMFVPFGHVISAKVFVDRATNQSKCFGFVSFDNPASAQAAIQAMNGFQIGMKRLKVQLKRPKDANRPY

RBM44 = target: T2, RBM44 (Homo sapiens, UniProt Q6ZP01)
T2 sequence: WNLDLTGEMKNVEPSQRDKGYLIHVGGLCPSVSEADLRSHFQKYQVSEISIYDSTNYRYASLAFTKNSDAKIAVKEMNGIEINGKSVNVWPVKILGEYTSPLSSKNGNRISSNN

RBM7 = target: T3, RBM7 (Homo sapiens, UniProt Q9Y580)
T3 sequence: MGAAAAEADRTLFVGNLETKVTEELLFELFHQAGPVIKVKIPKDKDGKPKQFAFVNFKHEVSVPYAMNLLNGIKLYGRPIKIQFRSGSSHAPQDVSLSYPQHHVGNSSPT

RED1(1)/ADARB1 = RED1(1)/ADARB1 (Homo sapiens, UniProt P78563)
KHDRBS1 = KHDRBS1 (Homo sapiens, UniProt Q07666)
Chain of KHDRBS1 (Q07666 85-210): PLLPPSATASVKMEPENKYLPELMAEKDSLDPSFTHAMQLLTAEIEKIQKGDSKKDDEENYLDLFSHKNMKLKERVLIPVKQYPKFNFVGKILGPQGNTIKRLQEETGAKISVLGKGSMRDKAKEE

RBM3 = RBM3 (Homo sapiens, UniProt P98179)
Chain of RBM3 (P98179 1-110): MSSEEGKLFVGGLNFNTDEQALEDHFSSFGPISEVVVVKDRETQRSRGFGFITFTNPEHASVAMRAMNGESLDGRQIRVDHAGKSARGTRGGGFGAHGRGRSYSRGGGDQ

YTHDF3 = target: T4, YTHDF3 (Homo sapiens, UniProt Q7Z739)
T4 sequence: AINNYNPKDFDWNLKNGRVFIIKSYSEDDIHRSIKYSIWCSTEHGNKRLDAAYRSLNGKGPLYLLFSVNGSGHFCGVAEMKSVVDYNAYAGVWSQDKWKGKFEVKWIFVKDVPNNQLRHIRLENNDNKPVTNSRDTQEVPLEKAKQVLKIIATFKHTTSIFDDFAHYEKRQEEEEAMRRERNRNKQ

SFRS4 = target: T5, SFRS4 (Homo sapiens, UniProt Q08170)
T5 sequence: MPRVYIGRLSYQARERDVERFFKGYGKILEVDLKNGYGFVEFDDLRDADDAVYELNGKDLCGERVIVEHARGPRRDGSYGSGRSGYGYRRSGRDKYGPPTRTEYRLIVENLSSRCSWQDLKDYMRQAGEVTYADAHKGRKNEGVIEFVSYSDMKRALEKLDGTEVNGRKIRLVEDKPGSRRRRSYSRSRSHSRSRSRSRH

DUS2L = target: T6, DUS2L (Homo sapiens, UniProt Q9NX74)
T6 sequence: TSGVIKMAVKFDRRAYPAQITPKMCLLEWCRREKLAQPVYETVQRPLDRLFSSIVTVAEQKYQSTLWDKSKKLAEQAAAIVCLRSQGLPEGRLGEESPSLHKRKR

NFAT90(2)/ILF3 = target: T7, NFAT90(2)/ILF3 (Homo sapiens, UniProt Q12906)
T7 sequence: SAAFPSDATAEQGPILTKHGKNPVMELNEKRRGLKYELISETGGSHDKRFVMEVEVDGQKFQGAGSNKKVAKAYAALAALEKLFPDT

STAU2(1-2) = target: T8, STAU2(1-2) (Homo sapiens, UniProt Q9NUL3)
T8 chain: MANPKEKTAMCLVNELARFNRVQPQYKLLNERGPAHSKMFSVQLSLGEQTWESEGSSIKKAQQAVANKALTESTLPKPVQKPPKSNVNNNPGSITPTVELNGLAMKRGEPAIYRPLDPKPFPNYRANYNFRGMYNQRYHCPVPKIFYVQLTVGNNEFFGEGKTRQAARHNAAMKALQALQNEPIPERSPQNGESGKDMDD

YTHDF2 = target: T9, YTHDF2 (Homo sapiens, UniProt Q9Y5A9)
T9 sequence: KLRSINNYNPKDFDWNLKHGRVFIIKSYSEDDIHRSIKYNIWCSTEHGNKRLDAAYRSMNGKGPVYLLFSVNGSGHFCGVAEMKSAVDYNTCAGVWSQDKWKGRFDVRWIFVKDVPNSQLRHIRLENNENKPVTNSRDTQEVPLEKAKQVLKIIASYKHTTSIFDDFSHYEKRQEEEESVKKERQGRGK

RNPC2 = target: T10, RNPC2 (Homo sapiens, UniProt Q14498)
T10 sequence: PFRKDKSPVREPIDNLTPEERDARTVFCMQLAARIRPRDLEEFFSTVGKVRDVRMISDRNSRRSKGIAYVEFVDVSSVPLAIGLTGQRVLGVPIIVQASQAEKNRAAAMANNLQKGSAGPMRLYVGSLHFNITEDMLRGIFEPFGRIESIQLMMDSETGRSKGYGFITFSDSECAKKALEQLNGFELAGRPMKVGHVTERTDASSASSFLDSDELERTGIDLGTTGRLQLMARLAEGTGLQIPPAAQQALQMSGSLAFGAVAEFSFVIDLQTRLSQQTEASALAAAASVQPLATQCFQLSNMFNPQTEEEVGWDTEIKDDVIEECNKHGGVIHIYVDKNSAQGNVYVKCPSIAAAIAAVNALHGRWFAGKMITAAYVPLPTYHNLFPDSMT

RBM12B(4) = target: T11, RBM12B(4) (Homo sapiens, UniProt Q8IXT5)
T11 sequence: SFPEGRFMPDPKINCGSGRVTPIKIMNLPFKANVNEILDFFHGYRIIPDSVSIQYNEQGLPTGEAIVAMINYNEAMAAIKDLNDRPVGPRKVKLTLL

SON = target: T12, SON (Homo sapiens, UniProt P18583)
T12 sequence: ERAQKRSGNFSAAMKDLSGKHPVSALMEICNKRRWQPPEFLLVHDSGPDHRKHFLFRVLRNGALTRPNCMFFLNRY

NOVA2(1-2) = target: T13, NOVA2(1-2) (Homo sapiens, UniProt Q9UNW9)
T13 sequence: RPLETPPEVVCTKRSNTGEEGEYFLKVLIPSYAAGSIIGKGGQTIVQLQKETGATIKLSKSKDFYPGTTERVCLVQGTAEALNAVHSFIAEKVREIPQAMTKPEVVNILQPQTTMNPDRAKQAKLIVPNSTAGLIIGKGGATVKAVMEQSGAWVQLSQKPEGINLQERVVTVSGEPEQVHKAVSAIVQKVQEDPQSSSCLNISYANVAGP

Chain of VIGILIN(1-5) (Q00341 138-534): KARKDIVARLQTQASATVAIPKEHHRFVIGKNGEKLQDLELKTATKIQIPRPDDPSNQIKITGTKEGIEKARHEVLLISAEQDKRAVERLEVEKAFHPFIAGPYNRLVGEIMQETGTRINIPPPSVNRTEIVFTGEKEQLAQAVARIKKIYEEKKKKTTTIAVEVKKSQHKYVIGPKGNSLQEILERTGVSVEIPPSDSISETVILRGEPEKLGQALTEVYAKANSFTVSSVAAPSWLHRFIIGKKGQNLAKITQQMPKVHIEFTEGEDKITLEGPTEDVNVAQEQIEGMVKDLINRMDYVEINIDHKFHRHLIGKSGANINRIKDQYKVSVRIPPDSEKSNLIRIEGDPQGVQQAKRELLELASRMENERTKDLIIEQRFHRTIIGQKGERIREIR
Chain of RBMX (P38159 1-110): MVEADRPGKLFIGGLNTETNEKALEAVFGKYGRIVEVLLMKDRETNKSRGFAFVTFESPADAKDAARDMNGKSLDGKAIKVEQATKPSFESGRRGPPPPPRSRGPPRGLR

Row | Sequence | binding signal (VIGILIN(1-5)) | binding signal (RBMX) | binding signal (IGF2BP3(1-2)) | binding signal (RBM24) | binding signal (TNRC4(3)) | binding signal (RBM44) | binding signal (RBM7) | binding signal (RED1(1)/ADARB1) | binding signal (KHDRBS1) | binding signal (RBM3) | binding signal (YTHDF3) | binding signal (SFRS4) | binding signal (DUS2L) | binding signal (NFAT90(2)/ILF3) | binding signal (STAU2(1-2)) | binding signal (YTHDF2) | binding signal (RNPC2) | binding signal (RBM12B(4)) | binding signal (SON) | binding signal (NOVA2(1-2))
1 | UGAGGUAGUAGGUUGUAUAGUU | 86.5 ± 26.5 fluorescence intensity | 216 ± 27.7 fluorescence intensity | 21.2 ± 1.65 fluorescence intensity | 596 ± 24 fluorescence intensity | 69.3 ± 14.8 fluorescence intensity | 20.7 ± 0.276 fluorescence intensity | 22.1 ± 0.665 fluorescence intensity | 40.73 ± 0.318 fluorescence intensity | 22.6 ± 1.88 fluorescence intensity | 669 ± 18.7 fluorescence intensity | 30 ± 0.891 fluorescence intensity | 20.4 ± 3.62 fluorescence intensity |  |  |  |  |  |  |  | 
2 | AGAGGUAGUAGGUUGCAUAGUU | 173 ± 11.1 fluorescence intensity | 963 ± 66.7 fluorescence intensity | 44.2 ± 2.91 fluorescence intensity | 1891 ± 18.8 fluorescence intensity | 191 ± 21.4 fluorescence intensity |  | 36.3 ± 3 fluorescence intensity | 152 ± 6.66 fluorescence intensity | 21.6 ± 3.36 fluorescence intensity | 2295 ± 10 fluorescence intensity | 60.7 ± 7.12 fluorescence intensity | 238 ± 11.7 fluorescence intensity | 25.82 ± 0.0919 fluorescence intensity | 21.9 ± 1.63 fluorescence intensity | 53.6 ± 0.792 fluorescence intensity | 38.4 ± 3.27 fluorescence intensity | 27 ± 3 fluorescence intensity | 23.2 ± 2.64 fluorescence intensity | 20.1 ± 1.45 fluorescence intensity | 151 ± 5.8 fluorescence intensity
3 | UGAGGUAGUAGGUUGUAUGGUU | 454 ± 17.2 fluorescence intensity | 571 ± 25 fluorescence intensity | 34.3 ± 8.59 fluorescence intensity | 1340 ± 23.1 fluorescence intensity | 333 ± 23.4 fluorescence intensity | 24.5 ± 2.6 fluorescence intensity | 45.27 ± 0.0778 fluorescence intensity | 151 ± 4.54 fluorescence intensity | 25.6 ± 0.417 fluorescence intensity | 1642 ± 12.9 fluorescence intensity | 117 ± 1.29 fluorescence intensity | 206 ± 51.4 fluorescence intensity | 47.2 ± 5.46 fluorescence intensity | 27.3 ± 2.02 fluorescence intensity | 74.1 ± 4.8 fluorescence intensity | 72.2 ± 12.5 fluorescence intensity | 43.3 ± 11.8 fluorescence intensity | 62 ± 3.02 fluorescence intensity | 23.9 ± 4.74 fluorescence intensity | 26.8 ± 4.61 fluorescence intensity
4 | UGAGGUAGUAGGUUGUGUGGUU | 622 ± 17.6 fluorescence intensity | 721 ± 26 fluorescence intensity | 61.2 ± 7.31 fluorescence intensity | 1780 ± 28.1 fluorescence intensity | 324 ± 34.8 fluorescence intensity |  | 50.2 ± 0.997 fluorescence intensity | 230 ± 23.8 fluorescence intensity | 28.3 ± 5.26 fluorescence intensity | 1550 ± 33.7 fluorescence intensity | 129 ± 9.2 fluorescence intensity | 339 ± 8.46 fluorescence intensity | 76.1 ± 2.55 fluorescence intensity | 45.6 ± 4.09 fluorescence intensity | 148.7 ± 0.905 fluorescence intensity | 90.3 ± 14.1 fluorescence intensity | 80.9 ± 8.52 fluorescence intensity | 50.1 ± 2.09 fluorescence intensity | 24.3 ± 4.36 fluorescence intensity | 40.2 ± 2.14 fluorescence intensity
5 | UAGCUUAUCAGACUGAUGUUGA | 20.4 ± 2.57 fluorescence intensity | 71.4 ± 18 fluorescence intensity |  | 1720 ± 109 fluorescence intensity | 25 ± 0.665 fluorescence intensity |  |  |  |  | 409 ± 132 fluorescence intensity |  |  |  |  | 20.4 ± 2.26 fluorescence intensity |  |  |  |  | 
6 | CAGUGCAAUGAUGAAAGGGCAU | 156 ± 8.85 fluorescence intensity | 686 ± 37.1 fluorescence intensity | 43.1 ± 3.58 fluorescence intensity | 1450 ± 56.8 fluorescence intensity | 85.6 ± 1 fluorescence intensity | 21.2 ± 0.735 fluorescence intensity | 34 ± 2.81 fluorescence intensity | 67.57 ± 0.354 fluorescence intensity | 25.1 ± 9.81 fluorescence intensity | 1390 ± 40.6 fluorescence intensity | 52.8 ± 5.03 fluorescence intensity | 236 ± 1.78 fluorescence intensity |  | 23 ± 0.905 fluorescence intensity | 39.2 ± 1.2 fluorescence intensity | 30.8 ± 0.523 fluorescence intensity |  | 38.8 ± 4.95 fluorescence intensity |  | 71.4 ± 9.69 fluorescence intensity
